Measured values: PubChem BioAssay (NCI)
Compounds without any hit were thinned out: in the full panel of roughly 79,000, 15% have a hit. Calls of active or inactive are those of the source. Rule as the data show it: active = growth inhibition above about 70%; inactive = the rest.

Assays:
[1] = NCI Yeast Anticancer Drug Screen. Data for the rad52 strain (AID 147);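 also: 0% = growth of vehicle-treated control cultures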; settings: S. cerevisiae rad52 mutant growth inhibition, stronger effect = higher value
Procedure, shortened: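 Screen used a yeast mutant impaired in DNA repair. After compound exposure, growth was measured. Values reflect inhibition compared with vehicle-treated cells.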

[2] = NCI Yeast Anticancer Drug Screen. Data for the wt1 strain (AID 149);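 also: 0% = growth of vehicle-treated wt1 cultures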; settings: S. cerevisiae wt1 strain (SPY 50644) growth inhibition, stronger effect = higher value
Procedure, shortened: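 Compounds are added to wt1 yeast cultures. Growth is then measured. Inhibition is expressed relative to vehicle-treated controls.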

[3] = NCI Yeast Anticancer Drug Screen. Data for the rad50EPP+ strain (AID 151);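 also: 0% = growth of vehicle-treated control cultures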; settings: S. cerevisiae rad50 mutant strain, stronger effect = higher value
Procedure, shortened: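 Exposing the rad50EPP+ strain to each compound, growth was compared with vehicle-only cultures to give inhibition.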

[4] = NCI Yeast Anticancer Drug Screen. Data for the mgt1 strain (AID 153); settings: S. cerevisiae mgt1 mutant growth inhibition, stronger effect = higher value
Procedure, shortened: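 Genetically defined yeast (mgt1) treated with compound; inhibition of growth expressed against vehicle-treated controls.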

[5] = NCI Yeast Anticancer Drug Screen. Data for the rad50 strain (AID 155);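 also: 0% = growth of vehicle-only cultures of the same strain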; settings: S. cerevisiae rad50 strain growth inhibition, stronger effect = higher value
Procedure, shortened: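 Inhibition values express reduced yeast growth in compound-treated cultures relative to vehicle-treated controls.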

[6] = NCI Yeast Anticancer Drug Screen. Data for the mec2-1 strain (AID 157); settings: S. cerevisiae mec2-1 strain, stronger effect = higher value
Procedure, shortened: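 Readout is yeast growth inhibition, normalised to vehicle-treated controls, in the mec2-1 strain exposed to compound.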

[7] = NCI Yeast Anticancer Drug Screen. Data for the rad14 strain (AID 159);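 also: 0% = growth of vehicle-treated control cultures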; settings: S. cerevisiae rad14 strain growth inhibition, stronger effect = higher value
Procedure, shortened: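 A mutant yeast strain defective in DNA damage repair is treated with compound; inhibition of its growth is scored against untreated, vehicle-exposed cultures.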

[8] = NCI Yeast Anticancer Drug Screen. Data for the sgs1 mgt1 strain (AID 161);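 also: 0% = growth of cultures given vehicle only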; settings: S. cerevisiae sgs1 mgt1 strain, stronger effect = higher value
Procedure, shortened: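 This yeast growth screen uses a strain with defined DNA-repair lesions; compound-treated growth is compared with vehicle-treated growth.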

[9] = NCI Yeast Anticancer Drug Screen. Data for the CLN2oe strain (AID 163);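 also: 0% = growth of vehicle-only control cultures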; settings: S. cerevisiae CLN2oe strain, stronger effect = higher value
Procedure, shortened: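 Values reflect how much compound exposure reduced yeast growth, referenced to vehicle-exposed cells. Assay organism is a strain with a defined genetic change affecting cell-cycle control.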

[10] = NCI Yeast Anticancer Drug Screen. Data for the cln2 rad14 strain (AID 165);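 also: 0% = growth equal to vehicle treated cultures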; settings: S. cerevisiae cln2 rad14 strain, stronger effect = higher value
Procedure, shortened: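 Relative to vehicle controls, growth inhibition of compound-treated cln2 rad14 yeast was recorded.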

[11] = NCI Yeast Anticancer Drug Screen. Data for the bub3 strain (AID 167); settings: S. cerevisiae bub3 mutant strain, stronger effect = higher value
Procedure, shortened: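 Steps: expose the mutant yeast strain to compound; grow alongside vehicle-treated cultures; measure growth; express inhibition against the vehicle cultures.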

[12] = NCI Yeast Anticancer Drug Screen. Data for the wt2 strain (AID 169);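 also: 0% = growth of vehicle-treated yeast cultures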; settings: S. cerevisiae wt2 strain growth inhibition, stronger effect = higher value
Procedure, shortened: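 Values express reduction in yeast growth under compound treatment, referenced to vehicle-treated cells.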

[13] = NCI Yeast Anticancer Drug Screen. Data for the mlh1 strain (AID 171);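 also: 0% = growth of vehicle-treated control cultures of the same strain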; settings: S. cerevisiae mlh1 strain growth inhibition, stronger effect = higher value
Procedure, shortened: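 Steps: expose the defined-mutant yeast strain to compound; expose a parallel culture to vehicle; measure growth; express compound effect as inhibition relative to the vehicle culture.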

[14] = NCI Yeast Anticancer Drug Screen. Data for the sgs1 strain (AID 173);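 also: 0% = growth of vehicle-only control cultures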; settings: S. cerevisiae sgs1 mutant, stronger effect = higher value
Procedure, shortened: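 Treat defined-mutant yeast with compound; measure growth; calculate inhibition relative to vehicle-treated cells.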

[15] = NCI Yeast Anticancer Drug Screen. Data for the mlh1 rad18 strain (AID 175); settings: S. cerevisiae mlh1 rad18 strain growth inhibition, stronger effect = higher value
Procedure, shortened: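 Test agents were incubated with a yeast strain of defined genotype (DNA damage repair defect). Inhibition of growth was derived by comparison with vehicle-exposed cultures.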

[16] = at 5.0 µM (retest, dose inferred, filed as 0.5)
[17] = at 50.0 µM (retest, dose inferred, filed as 5.0)

Measured: growth inhibition

CCN(CC)CCNc1ccc2nc(C)n3c4ccc(O)cc4c(=O)c1c23
active: [1]; at 3.7 µM 74% | [1]; at 11.0 µM 89% | [1]; at 33.0 µM 91% | [1]; at 100.0 µM 93% | [5]; at 3.7 µM 73% | [5]; [16] 91% | [5]; at 11.0 µM 84% | [5]; at 33.0 µM 91% | [5]; [17] 91% | [5]; at 100.0 µM 92% | [15]; at 50.0 µM 78.4%
inactive: [1]; at 1.2 µM 40% | [2]; at 1.2 µM -2% | [2]; at 3.7 µM -4% | [2]; at 11.0 µM -2% | [2]; at 33.0 µM 0% | [2]; at 100.0 µM 2% | [3]; at 1.2 µM 5% | [3]; at 3.7 µM 15% | [3]; at 11.0 µM 24% | [3]; at 33.0 µM 38% | [3]; at 100.0 µM 39% | [4]; at 1.2 µM 3% | [4]; at 3.7 µM 0% | [4]; at 11.0 µM 3% | [4]; at 33.0 µM 1% | [4]; at 100.0 µM 2% | [5]; at 1.2 µM 42% | [5]; at 50.0 µM -0.45% | [6]; at 1.2 µM -1% | [6]; at 3.7 µM 10% | [6]; [16] 15% | [6]; at 11.0 µM 3% | [6]; at 33.0 µM 14% | [6]; [17] 15% | [6]; at 50.0 µM 26.9% | [6]; at 100.0 µM 28% | [7]; at 1.2 µM -1% | [7]; at 3.7 µM 2% | [7]; at 11.0 µM 3% | [7]; at 33.0 µM 8% | [7]; at 100.0 µM 13% | [8]; [16] 18% | [8]; [17] 18% | [8]; at 50.0 µM 0.15% | [9]; at 1.2 µM -1% | [9]; at 3.7 µM 2% | [9]; at 11.0 µM -1% | [9]; at 33.0 µM 3% | [9]; at 100.0 µM -2% | [10]; [16] 28% | [10]; [17] 28% | [10]; at 50.0 µM 18.6% | [11]; at 1.2 µM -3% | [11]; at 3.7 µM -19% | [11]; [16] 39% | [11]; at 11.0 µM -1% | [11]; at 33.0 µM -5% | [11]; [17] 39% | [11]; at 50.0 µM -3.85% | [11]; at 100.0 µM 3% | [12]; at 1.2 µM 0% | [12]; at 3.7 µM 1% | [12]; at 11.0 µM 0% | [12]; at 33.0 µM 1% | [12]; at 100.0 µM 5% | [13]; at 1.2 µM 2% | [13]; at 3.7 µM 3% | [13]; at 11.0 µM -6% | [13]; at 33.0 µM 2% | [13]; at 100.0 µM 22% | [14]; at 1.2 µM 0% | [14]; at 3.7 µM -1% | [14]; at 11.0 µM 1% | [14]; at 33.0 µM 4% | [14]; at 100.0 µM 5% | [15]; [16] 6% | [15]; [17] 6%

O=C(/C=C/c1ccsc1)c1cccs1
active: [1]; at 100.0 µM 82% | [3]; at 100.0 µM 95% | [4]; at 100.0 µM 92% | [5]; at 100.0 µM 92% | [6]; at 100.0 µM 98% | [7]; at 100.0 µM 87% | [9]; at 100.0 µM 84% | [11]; at 100.0 µM 97% | [12]; at 100.0 µM 85% | [13]; at 100.0 µM 96% | [14]; at 100.0 µM 83%
inactive: [1]; at 1.2 µM -16% | [1]; at 3.7 µM -18% | [1]; at 11.0 µM -9% | [1]; at 33.0 µM -12% | [2]; at 1.2 µM -33% | [2]; at 3.7 µM -41% | [2]; at 11.0 µM -35% | [2]; at 33.0 µM -35% | [2]; at 100.0 µM 17% | [3]; at 1.2 µM 5% | [3]; at 3.7 µM 11% | [3]; at 11.0 µM 21% | [3]; at 33.0 µM 54% | [4]; at 1.2 µM 3% | [4]; at 3.7 µM -2% | [4]; at 11.0 µM -4% | [4]; at 33.0 µM 10% | [5]; at 1.2 µM 21% | [5]; at 3.7 µM 19% | [5]; [16] -15% | [5]; at 11.0 µM 22% | [5]; at 33.0 µM 27% | [5]; [17] 11% | [5]; at 50.0 µM 46.6% | [6]; at 1.2 µM -3% | [6]; at 3.7 µM -7% | [6]; [16] 4% | [6]; at 11.0 µM -2% | [6]; at 33.0 µM 8% | [6]; [17] 11% | [6]; at 50.0 µM 19.9% | [7]; at 1.2 µM 3% | [7]; at 3.7 µM 0% | [7]; at 11.0 µM -8% | [7]; at 33.0 µM 9% | [8]; [16] -1% | [8]; [17] 33% | [8]; at 50.0 µM 66.6% | [9]; at 1.2 µM 4% | [9]; at 3.7 µM 14% | [9]; at 11.0 µM 3% | [9]; at 33.0 µM 5% | [10]; [16] 37% | [10]; [17] 42% | [10]; at 50.0 µM 4.55% | [11]; at 1.2 µM 1% | [11]; at 3.7 µM 28% | [11]; [16] -11% | [11]; at 11.0 µM 11% | [11]; at 33.0 µM 23% | [11]; [17] 66% | [11]; at 50.0 µM 15.2% | [12]; at 1.2 µM -24% | [12]; at 3.7 µM -36% | [12]; at 11.0 µM -31% | [12]; at 33.0 µM -29% | [13]; at 1.2 µM 6% | [13]; at 3.7 µM 3% | [13]; at 11.0 µM -8% | [13]; at 33.0 µM 25% | [14]; at 1.2 µM -15% | [14]; at 3.7 µM -23% | [14]; at 11.0 µM -24% | [14]; at 33.0 µM -17% | [15]; [16] -9% | [15]; [17] 69% | [15]; at 50.0 µM 44.6%
